Structures are written as SMILES. Several values for one entry are separate records, joined by “and”; a condition that tells them apart may be missing. Equal values may be shown once. Records with an inconclusive call do not appear. Entries that show only a call come without a potency. Values without a mark were called inactive. Activity calls are given as the source filed them. The call rests on the fitted dose curve; in most records, active means well fitted cell-killing curve with a large enough effect; inconclusive means small, poorly fitted or top-dose-only effect, or effect the other way; inactive means no such curve, though single readings can be large or run the other way.
Potency means the concentration at half of the fitted maximal effect.

This assay in a line: Viability qHTS for spleen associated tyrosine kinase inhibitor (SYKi) naive MV4-11 cells (AID 1963823). Further: nearly all actives have a fitted effect of over 40% in size. The conditions noted are these: MV4-11 AML viability, CellTiter-Glo luminescence, 72 h; series mostly up to 45 µM. A digest of the protocol:
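Cells: MV4-11, SYK inhibitor naive, 500 per well. Treatment: library compounds, 72 hr, 37 C, 5% CO2. Read-out: CellTiter-Glo luminescence after 10 min RT.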
In the case of `Cc1nnsc1C(=O)Nc1ccc(-n2nc(C(F)(F)F)cc2C(F)(F)F)cc1`, the Potency was 18.4 µM (active).

Take `COc1cc(/C=C/C(=O)O[C@H]2C[C@@H]3C(C(=O)O)=CO[C@@H](O[C@@H]4O[C@H](CO)[C@@H](O)[C@H](O)[C@H]4O)[C@@H]3[C@H]2C)ccc1O`: the Potency entry was “inactive”.

For `COc1cc(/C=C/C(=O)O[C@H]2[C@H](O)[C@@H](CO)O[C@@]2(CO)O[C@H]2O[C@H](CO)[C@@H](O)[C@H](O)[C@H]2O)ccc1O`, the Potency entry was “inactive”.

As for `CC1=CC(=O)CC(C)(C)C1CCC(C)O[C@@H]1O[C@H](CO[C@@H]2OC[C@@H](O)[C@H](O)[C@H]2O)[C@@H](O)[C@H](O)[C@H]1O` (stereo not given in full), the Potency result is “inactive”.

With `CC1COC(Nc2ccc3ncnc(Nc4ccc(OCc5nccs5)c(Cl)c4)c3c2)=N1` (stereo not given), the Potency was 9.2 µM (active).

Take `C=C1C(O)CC2C(C(=O)O)=COC(OC3OC(CO)C(O)C(O)C3OC(=O)/C=C\c3ccc(O)cc3)C12` (stereo not given): the Potency entry is “inactive”.

With `COc1cc(Nc2nc3c(s2)CCCC3c2ccc(F)cc2)ccc1-n1cnc(C)c1` (stereo not given), the Potency is 3.66 µM (active).

For `C=CC(C)(O)CC/C=C(\C)C(=O)O[C@@H]1[C@@H](O)[C@H](OC(C)(C=C)CC/C=C(\C)C(=O)O)O[C@H](CO)[C@H]1OC(=O)/C(C)=C/CCC(C)(O)C=C` (stereo not given in full), the Potency result is “inactive”.

For `N#C[C@@H]1C[C@H](F)CN1C(=O)CNC1[C@H]2CN(C(=O)c3ccc(F)cc3)C[C@@H]12` (stereo not given in full), the Potency entry was “inactive”.

`Cc1ccc(NC(=O)c2ccc(CN3CCNCC3)cc2)cc1Nc1nccc(-c2cccnc2)n1`: the Potency was 9.2 µM (active) and 16.6 µM (active).

With `C=Cc1ccc(O[C@@H]2O[C@H](CO[C@@H]3O[C@@H](C)[C@H](O)[C@@H](O)[C@H]3O)[C@@H](O)[C@H](O)[C@H]2O)cc1`, the Potency entry is “inactive”.

On to `C/C=C(/C)C(=O)O[C@H]1C=C(CO)C(=O)[C@H](OC(=O)/C(C)=C/CO)[C@H]1C(C)C`, for which the Potency is 2.02 µM (active).

For the compound `COc1cc(C(=O)OC(COCCC(C)C)CN2CCOCC2)cc(OC)c1OC` (stereo not given), the Potency result was “inactive”.

In the case of `CC1CCC/C=C/C(=O)c2c(O)cc(O)cc2CC(=O)O1` (stereo not given), the Potency is 3.66 µM (active).

For the compound `CC(C)(O)CC(CO)NC(=O)CC(O)CC(=O)Cc1ccccc1` (stereo not given), the Potency entry is “inactive”.

Take `CCC(C)CNCC(=O)N1CCc2sccc2C1COc1cccc(C)c1` (stereo not given): the Potency is 9.2 µM (active).

Consider `CC(=O)OC[C@@]12C(=O)C[C@@H](C)[C@]3(C[C@@H](c4ccoc4)O[C@H]3OC(C)=O)[C@H]1CCC[C@]21CO1`, for which the Potency result was “inactive”.

As for `C/C=C(\C)[C@@H]1C(C)=C[C@@H]2[C@H]([C@@H]1/C=C/C=C/C(=O)O)[C@@H](C)CC[C@@H]2O`, the Potency was 6.4 µM (active).

Take `NC1CCCCN(c2c(F)cc3c(=O)c(C(=O)O)cn(C4CC4)c3c2Cl)C1` (stereo not given): the Potency result is “inactive”.

As for `C[C@]1(O)CC[C@@H]2C(C(=O)O)=CO[C@@H](O[C@@H]3O[C@H](CO)[C@@H](O)[C@H](O)[C@H]3O)[C@@H]21`, the Potency entry is “inactive”.

Take `CC1=C(C(=O)OC2OC(COC3OC(CO)C(O)C(O)C3O)C(O)C(O)C2O)C(C)(C)CCC1` (stereo not given): the Potency entry was “inactive”.

As to `C=C1C(=O)OC2C(OC(=O)C=C(C)C)C(C)=C3C(=O)C=C(C)C3C(O)C12` (stereo not given), the Potency was 2.02 µM (active).

With `O=C(O[C@H]1[C@@H]2C=CO[C@@H](O[C@@H]3O[C@H](CO)[C@@H](O)[C@H](O)[C@H]3O)[C@@H]2[C@@]2(CO)O[C@@H]12)c1ccc(O)c(O)c1`, the Potency entry is “inactive”.

Take `COc1cc(/C=C/C(=O)OC2CC(OC(C)=O)C(OC(C)=O)C3C2CCC2C(=O)OC(c4ccoc4)CC23C)ccc1O[C@@H]1O[C@H](CO)[C@@H](O)[C@H](O)[C@H]1O` (stereo not given in full): the Potency result was “inactive”.

`CCc1ccc2nc(Nc3cc(Cc4ccccc4)nc(NC4CCC(O)CC4)n3)sc2c1` (stereo not given): the Potency is 8.33 µM (active).

For the compound `C/C=C1/[C@H](O[C@@H]2O[C@H](CO)[C@@H](O)[C@H](O)[C@H]2O)OC=C(C(=O)OC)[C@H]1CC(=O)OCCc1ccc(O)c(O)c1`, the Potency result was “inactive”.

With `CC(=O)OC1C(O)CC2(C)C(CCC3(C)C2CC=C2C4C5(CCC(CO[C@@H]6O[C@H](CO)[C@@H](O)[C@H](O)[C@H]6O)(OC5=O)C4(C)O)C(O)CC23C)C1(C)C` (stereo not given in full), the Potency entry was “inactive”.

Take `CC1(C)CC[C@]2(C(=O)O[C@@H]3O[C@H](CO)[C@@H](O)[C@H](O)[C@H]3O)CC[C@]3(C)C(=CCC4[C@@]5(C)C[C@@H](O)[C@H](O)[C@@](C)(CO)C5CC[C@]43C)C2C1` (stereo not given in full): the Potency result was “inactive”.

`C=C1CC2C3(C)C=CC(=O)OC(C)(C)C3CC(OC(C)=O)C2(C)C2C(=O)OC(C)C(=O)C12C` (stereo not given): the Potency entry is “inactive”.

Take `Cc1onc(-c2c(F)cccc2Cl)c1C(=O)N[C@@H]1C(=O)N2[C@@H]1SC(C)(C)[C@@H]2C(=O)O`: the Potency entry is “inactive”.

With `CCC(C)C(=O)O[C@H]1[C@@H](O[C@H]2O[C@H](CO)[C@@H](O)[C@H](O)[C@H]2O)O[C@H](CO)[C@@H](O)[C@@H]1O` (stereo not given in full), the Potency result is “inactive”.

As for `Cc1cc(C)c(CNC(=O)c2cc(-c3ccc(CN4CCOCC4)cc3)cc3c2cnn3C2CCCC2)c(=O)[nH]1`, the Potency result was “inactive”.

Turning to `C=C1CC23CC1(O)CCC2C1=CC2OC(=O)C(C)(C2O)C1C3C(=O)O` (stereo not given), the Potency result was “inactive”.

In the case of `O=C(O)C(O[C@@H]1O[C@H](CO[C@@H]2O[C@H](CO)[C@@H](O)[C@H](O)[C@H]2O)[C@@H](O)[C@H](O)[C@H]1O)c1ccccc1` (stereo not given in full), the Potency result was “inactive”.

Turning to `C/C=C/C=C/C=C/C(=O)O[C@@H]1[C@@H](OC)C2=C(C(=O)N(C(C)C(=O)O)C2)[C@@]2(C)CCCC(C)(C)[C@H]12` (stereo not given in full), the Potency result was “inactive”.

`CC[C@H](C)/C=C(C)/C=C/C1=CC2=C(Cl)C(=O)[C@](C)(O)[C@H](OC(C)=O)[C@H]2CO1`: the Potency is 12.8 µM (active).

As for `CC(=O)O[C@H]1[C@H](O[C@H]2[C@@H]3C=CO[C@@H](O[C@@H]4O[C@H](CO)[C@@H](O)[C@H](O)[C@H]4O)[C@@H]3[C@@]3(CO)O[C@@H]23)O[C@@H](C)[C@H](OC(=O)/C=C/c2ccccc2)[C@H]1OC(=O)/C=C/c1ccccc1`, the viability (% of control) is 88.5% [at 9.25 µM].

With `CC1(C)C[C@H](O)C[C@@]2(C)[C@H]1[C@H](O)C=C1COC(=O)[C@@]12O`, the Potency result is “inactive”.

`CC(/C=C/C1(O)C(C)CC(O)CC1(C)C)OC1OC(CO)C(O)C(O)C1O` (stereo not given): the Potency entry was “inactive”.

For `CN1CCN(C(=O)c2ccc3cc(CCNc4ncnc5ccc(C#N)cc45)ccc3c2)CC1`, the Potency is 0.92 µM (active).
